Screening results from PubChem.
Sampled rows, rich in hits. Any-hit rate of the full collection: about 3%.
Wnt act = activates Wnt/beta-catenin signaling in a reporter cell assay | activator, plate reader | activation, % at 9.35 µM | actives 1.2% (n = 300,000) | AID 743398; in the data active = activation above about 30%, passing the limit was not always enough; inconclusive = no clear call, values can overlap the other calls;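 note: 0% = neutral control wells and 100% = positive control wells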
N-glyco inh = N-linked glycosylation inhibition. D54 ERlucT glycosylation luciferase reporter, 24 h; percent of 100 nM tunicamycin response. reporter increase, % at 12.5 µM. actives 0.23% (n = 360,000);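 active = mean luciferase reporter signal, scaled so untreated is 0 and the glycosylation-blocking control 100, at or above a set limit in every replicate; inconclusive = mean reaches the limit but not every replicate does; inactive = mean below the limit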;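 note: luciferase carries N-glycosylation sites so blocking glycosylation raises the light; 0% = median of neutral control wells and 100% = median of 100 nM tunicamycin wells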
MITF TRPM1 HTS = activators of MITF-driven TRPM1 promoter activity in SK-MEL-5 cells. SK-MEL-5 TRPM1-promoter luciferase, 24 h; % of positive control, neutral wells = 0. activation, % at 12.5 µM. actives 0.75% (n = 300,000). AID 588334;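 active = mean activation of at least 80% with every replicate also reaching 80%; inconclusive = mean reaches 80% but some replicate falls short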;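 note: 0% = neutral control wells and 100% = parthenolide positive control wells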
Vif imaging = HIV Vif inhibition. inhibition, % at 7.49 µM. HEK293T cells, Vif self-association by quenched fluorescence, imaging, 24 h. AID 602346. actives 0.35% (n = 340,000); in the data active = inhibition above about 50%, passing the limit was not always enough; inconclusive = no clear call, values can overlap the other calls; inactive = below about 31%
esBAF inh = inhibitors of esBAF chromatin remodeling in mouse ES cells; reporter increase, % at 12.5 µM; AID 602393; Bmi1-luciferase knock-in reporter, 24 h; 100% = twice the neutral-well signal; actives 2% (n = 350,000); in the data active = activation above about 40%; inconclusive = no clear call, values can overlap the other calls;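 note: 0% = median of the plate's neutral control wells and 100% = double that signal; a rise in the Bmi1 reporter signal indicates esBAF inhibition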
PfHsp90 yeast 2 = growth inhibition of yeast expressing Plasmodium Hsp90; actives 0.32% (n = 310,000); AID 504621; inhibition, % at 9.4 µM; S. cerevisiae expressing PfHsp90, BacTiter-Glo ATP, 48 h; yeast lacking PDR1 and PDR3 efflux regulators;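 active = every replicate shows inhibition above about 80%, whatever the replicate mean, limit read from the data; inconclusive = mean inhibition reaches the set limit but some replicate falls short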;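 note: 0% = DMSO neutral controls and 100% = 20 µM radicicol positive controls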
* marks the source's active call; other numbers are inactive results; ? = inconclusive; / = no result given.

SMILES | Wnt act | N-glyco inh | MITF TRPM1 HTS | Vif imaging | esBAF inh | PfHsp90 yeast 2
COc1cccc2sc(Nc3nc(-c4ccccn4)cs3)nc12 | -4 | -13 | -53 | -8 | ? | 107*
Cc1cccc(Oc2coc3cc(OC(=O)c4cc5ccccc5oc4=O)ccc3c2=O)c1 | / | 1 | 42 | 23 | 54* | /
CN1CCN(Cc2cc(Cl)c3cccnc3c2OC(=O)c2cccs2)CC1 | 62* | -3 | -29 | -4 | / | -41
O=C(Nc1cccc(O)c1)c1cccc(C(=O)Nc2cccc(O)c2)c1 | 2 | 2 | / | -6 | -9 | -15
O=C(Nc1ccccc1)NC1(C(=O)N2CCC(O)CC2)CCCCC1 | -2 | -1 | -3 | 0 | -6 | 7
CC(=O)C1=C(C)Nc2ncnn2C1c1ccc(Cl)cc1Cl (stereo not drawn) | -1 | -1 | 2 | -12 | -10 | 6
COc1cccc2sc(Nc3nnc(-c4cccs4)o3)nc12 | 59* | 15 | / | 0 | -14 | /
CN(C)c1ccc(C(=O)OCC(=O)N2CCCCCC2)cc1 | -2 | 1 | 64 | 6 | 47* | /
COc1ccc(-c2cn[nH]c2C)cc1 | 2 | -5 | / | 5 | / | -11
COc1ccc(/C=C/C(=O)c2cc(F)ccc2OC(=O)c2ccccc2OC)cc1OC | 0 | 11 | -50 | 91* | / | -27
Cc1ccc(C(=O)NC(N2CCCC2)C(Cl)(Cl)Cl)cc1 (stereo not drawn) | 0 | 1 | -9 | 56* | 3 | 12
COc1ccccc1C(=O)N/C(N)=N/c1nc2ccccc2o1 | 0 | 4 | 27 | -1 | 51* | -6
Clc1cccc(-c2cc3nc4c(c(N5CCN(c6cnccn6)CC5)n3n2)CCCC4)c1 | 3 | -5 | 47 | -5 | 47* | 4
O=c1cc[nH]c2c1ccc1cccnc12 | -1 | 16 | -5 | -4 | -3 | -4
C=CCn1c(C)cc(C(=O)CSc2nc3ccccc3o2)c1C | 47* | -16 | 46 | -39 | / | -40
COc1ccc(C)cc1NC(=O)C1CCCN1S(=O)(=O)c1ccccc1F (stereo not drawn) | 62* | 2 | -2 | ? | 4 | 22
CN(CCOc1ccccc1)C(=O)c1ccc2c(c1)OCO2 | -2 | 2 | 68 | -10 | 43* | -9
COC(=O)c1ccc(NC(=S)Nc2ccccn2)cc1 | / | 0 | 112* | -2 | 58* | -17
CCC(C)NC(=O)c1cc(-c2ccc3c(c2)OCO3)on1 (stereo not drawn) | 41* | -8 | 88* | 12 | 3 | -7
Cc1cccc(NC(=O)c2ccccc2OCC(=O)c2ccc(F)cc2)c1 | -1 | -1 | 0 | -7 | / | -9
COCOCCn1cc(CN2CCS(=O)(=O)N(Cc3ccc(-c4ccc(Cl)nc4)cc3)C(CC(C)C)C2=O)nn1 (stereo not drawn) | 0 | 16 | / | -3 | 45* | /
CC1CC(C)CN(C(=O)c2cc(-c3ccncc3)nc3ccccc23)C1 (stereo not drawn) | 3 | 1 | -10 | / | -4 | /
Cc1ccc(-c2cc(-c3ccccc3Cl)[nH]n2)c(O)c1 | 30 | -10 | 71 | -3 | 52* | -9
COc1ccc(Nc2oc(-c3ccc(OC)cc3)nc2C#N)cc1 | 32* | 2 | / | 9 | / | 21
Cc1noc(C)c1S(=O)(=O)Nc1ccc2c(c1)C(=O)N([C@H](C)CO)C[C@H](C)[C@@H](CN(C)CC1CC1)O2 | / | / | / | / | -4 | /
SMILES | Wnt act | N-glyco inh | MITF TRPM1 HTS | Vif imaging | esBAF inh | PfHsp90 yeast 2
COc1ccc(C(=O)NC(C)c2ccc(-n3ccnc3)cc2)c(OC)c1 (stereo not drawn) | -2 | -1 | -16 | -25 | / | 11
CS(=O)(=O)N1CCC(C(=O)NCCc2ccccc2)CC1 | / | 1 | 10 | -19 | -3 | -6
CCOC(=O)C(=O)NCC(c1cccs1)S(=O)(=O)c1ccc(Cl)cc1 (stereo not drawn) | 4 | 0 | 0 | 4 | -9 | 4
CCCC(=O)c1ccc(N2CCCCCC2)c(F)c1 | 3 | -2 | / | -6 | 52* | 5
O=C(CSc1ccc(-c2ccc(Br)cc2)nn1)N1CCOCC1 | 9 | 0 | 24 | -7 | 7 | /
COc1ccc(C(C)(NC(C)=O)c2nc(-c3ccc(F)c(Cl)c3)cs2)cc1 (stereo not drawn) | 0 | -4 | / | -4 | 6 | /
Cc1cc(C(=O)NCc2csc(-c3ccccc3)n2)no1 | 9 | 0 | 42 | -4 | / | -13
Oc1ccc(N=Nc2ccc3ccccc3c2)cc1 | 16 | -11 | / | 1 | -4 | 108*
